# Laboratory results: paper PMC4336329 (PLoS ONE, 2015)
# The whole screen tested about 310,000 compounds, of which about 2,200 (0.71%) showed an effect of 50% or more. Effects have a minus sign here. Only a selection was taken, and strong results are over-represented in it overall.
# Target: human ether-à-go-go-related gene (hERG) potassium channel (human, UniProt Q12809)
# Test: primary screen, population patch clamp on CHO cells stably expressing hERG; higher = less effect of the substance
# Procedure: Briefly, Chinese hamster ovary (CHO) cells stably expressing the hERG channel were dislodged from tissue culture flasks and dispensed into PPC plates. […] During the recording, background leak currents were estimated by a 100 ms step to -80 mV from an initial holding potential of -70 mV and subtracted from the subsequent current measurement. The campaign was conducted in two phases using slight differences in recording protocol. In the first phase, the initial voltage pulse used a 100 ms step to -30 mV from a holding potential of -70 mV, a 2 s conditioning step to +25 mV, and a 2 s test step to -30 mV. During the second phase of the screen, the potential during the conditioning step was raised to +45 mV. In both phases of the campaign, a secondary voltage pulse was applied using the same parameters as the second phase initial pulse. The initial and secondary pulses were applied in the absence of compound, and upon application of 1 μM and 10 μM test concentrations. Small molecule effects on hERG current density were quantified by […].
# human ether-à-go-go-related gene (hERG) potassium channel, sequence (Q12809 whole entry, looked up): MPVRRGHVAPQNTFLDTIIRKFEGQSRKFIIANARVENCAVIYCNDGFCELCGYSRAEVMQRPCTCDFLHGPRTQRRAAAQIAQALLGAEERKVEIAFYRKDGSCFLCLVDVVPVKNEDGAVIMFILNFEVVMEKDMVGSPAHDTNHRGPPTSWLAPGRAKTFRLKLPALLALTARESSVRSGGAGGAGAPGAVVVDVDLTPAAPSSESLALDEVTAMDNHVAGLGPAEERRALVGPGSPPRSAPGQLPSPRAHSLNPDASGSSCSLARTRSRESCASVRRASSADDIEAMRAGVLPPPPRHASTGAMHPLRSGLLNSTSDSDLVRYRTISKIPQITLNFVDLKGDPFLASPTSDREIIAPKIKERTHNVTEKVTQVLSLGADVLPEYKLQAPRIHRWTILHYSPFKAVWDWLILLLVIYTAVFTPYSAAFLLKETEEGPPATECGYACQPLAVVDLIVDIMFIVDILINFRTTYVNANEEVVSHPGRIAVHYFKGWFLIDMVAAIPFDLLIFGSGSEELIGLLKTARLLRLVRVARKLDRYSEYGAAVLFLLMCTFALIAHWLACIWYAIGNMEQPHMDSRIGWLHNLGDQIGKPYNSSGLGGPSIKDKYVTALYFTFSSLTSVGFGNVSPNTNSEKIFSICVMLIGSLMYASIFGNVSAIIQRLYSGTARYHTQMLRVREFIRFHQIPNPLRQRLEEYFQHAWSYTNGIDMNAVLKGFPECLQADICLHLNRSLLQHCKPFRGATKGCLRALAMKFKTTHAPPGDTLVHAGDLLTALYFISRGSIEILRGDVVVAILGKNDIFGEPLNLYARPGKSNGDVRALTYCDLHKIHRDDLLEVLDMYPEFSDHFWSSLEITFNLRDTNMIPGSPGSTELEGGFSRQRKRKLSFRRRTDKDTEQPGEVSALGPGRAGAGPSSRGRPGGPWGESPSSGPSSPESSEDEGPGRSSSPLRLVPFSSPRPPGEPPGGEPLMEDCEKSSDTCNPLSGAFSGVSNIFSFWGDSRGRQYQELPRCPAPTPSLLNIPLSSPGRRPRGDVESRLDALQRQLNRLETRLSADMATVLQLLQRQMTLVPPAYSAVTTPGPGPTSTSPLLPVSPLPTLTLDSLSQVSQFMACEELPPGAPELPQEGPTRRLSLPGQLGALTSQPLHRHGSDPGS
row,Compound,"hERG current change (%, negative = inhibition) at 1uM"
1,COc1ccc(C(CCN)c2ccc3c(c2)OCO3)cc1 (stereo not shown),13.6%
2,CCCCN1CCC(COC(=O)c2cc(Cl)c(N)c3c2OCCO3)CC1.Cl,-23.9%
3,CC(NC(=O)c1ccc(S(=O)(=O)N(C)C)cc1)c1ccc(-n2ccnc2)cc1 (stereo not shown),-40.5%
4,COc1cc(NC(=O)CSc2ncnc3scc(-c4ccccc4)c23)c(C(=O)O)cc1OC,11.2%
5,N=c1c2c(-c3ccccc3)c(-c3ccccc3)n(Cc3ccco3)c2ncn1CCN1CCOCC1,-72.3%
6,COc1ccc(CCNC(=O)c2cc3c(=O)n4ccccc4nc3n(CCCN3CCOCC3)c2=N)cc1,-88.9%
7,CC(CNC(=O)c1ccc(C#N)cc1)NC(=O)c1ccc(C#N)cc1 (stereo not shown),-81.9%
8,COc1cccc(NC(=S)N(CCCN2CCOCC2)C(C)c2cc3ccccc3o2)c1 (stereo not shown),10.6%
9,O=C(CSC1=NS(=O)(=O)c2cc(F)ccc2N1)Nc1cccc(F)c1,2.39%
10,COc1ccc(OCC(=O)N2CCN(C(=O)c3ccc([N+](=O)[O-])cc3)CC2)cc1,-43.2%
11,Cc1ccc2c(c1)nnn2C1CCN(CC(=O)N2CCN(c3ccc(F)cc3)CC2)CC1,-52.5%
12,Cc1cc(=O)n(C)c(=O)n1CCCCOc1cccc([N+](=O)[O-])c1,9.25%
13,Cc1sc2nc(CN3CCCC3)nc(N3CCN(S(=O)(=O)c4ccccc4)CC3)c2c1C,-19.4%
14,COc1ccc2c(c1)C=C(C(=O)OCc1cccnc1)CO2,10.4%
15,Clc1ccc2c(N3CCCC3)ccnc2c1,-25.9%
16,CCCCCCCCCCOC(=O)Cn1c(COc2ccccc2C)[n+](C)c2ccccc21.[Cl-],-18%
17,O=C(CSc1nc2ccccc2c(=O)n1CC1CCCO1)NCCc1ccccc1 (stereo not shown),19.6%
18,O=C(c1cc(-c2ccc(Cl)cc2)n(-c2ccc(Cl)cc2Cl)n1)N1CCOCC1,-40.7%
19,Cc1c(C2N3CC4(C)CN2CC(C)(C3)C4=O)c2ccccc2n1C (stereo not shown),-15.5%
20,Cn1cnnc1SC(C(=O)Nc1ccc(F)cc1)c1ccccc1 (stereo not shown),4.93%
21,CN(CC1CCCN(CCc2cccc(C(F)(F)F)c2)C1)C(=O)c1ccco1 (stereo not shown),-38.3%
22,COc1cccc(NC(=O)CN2CCN(S(=O)(=O)c3ccc(F)cc3)CC2)c1,4.16%

row,Compound,"hERG current change (%, negative = inhibition) at 1uM"
1,Cc1cccc(NC(=O)CNC(=O)COc2ccc(-c3ccc(C#N)cc3)cc2)c1C,8.38%
2,C=CCNC(=O)c1sc(=S)n(-c2ccc(C(=O)OCC)cc2)c1N,2.24%
3,Fc1ccc(-n2cc(CNCCc3ccncc3)c(-c3ccccc3Cl)n2)cc1,-3.18%
4,COc1ccc(CCC(C)NCCc2ccc(Cl)cc2Cl)cc1 (stereo not shown),-50.1%
5,C/C(Cl)=C/Cn1c(SC(C)C)nc2c1c(=O)[nH]c(=O)n2C,6.96%
6,Cl.OC(COc1ccccc1F)CN1CCC(Cc2ccccc2)CC1 (stereo not shown),-55.7%
7,CC1CN(CCCCOc2ccc(F)cc2)CC(C)O1.O=C(O)C(=O)O (stereo not shown),-4.39%
8,O=C(CCN1C(=O)C2C3C=CC(C3)C2C1=O)N1CCN(c2ccc(F)cc2)CC1 (stereo not shown),-5.37%
9,c1ccc([C@H]2CN3C(=N2)Sc2ccccc23)cc1,11%
10,O=C(NCC(=O)N1CCN(c2ccccc2)CC1)c1ccc(Br)o1,-7.83%
11,CC(NS(=O)(=O)/C=C/c1ccccc1)C(=O)O (stereo not shown),12.5%
12,O=C1NC(Cc2ccccc2)C(=O)N1CC(=O)N1CCCc2ccccc21 (stereo not shown),5.14%
13,CCc1ccc(N2C(=O)NC(=O)C(CCc3ccncc3)(CCc3ccncc3)C2=O)cc1,-41.1%
14,COc1cc(CN2CCC(n3nccc3NC(=O)CCCc3ccccc3)CC2)ccc1F,9.25%
15,CCOC(=O)c1ccc(NC(=S)N(Cc2cccnc2)Cc2ccco2)cc1,7.3%
16,Cl.NS(=O)(=O)c1ccc(CCNCc2cc(Br)ccc2OCc2ccccc2)cc1,-44.9%
17,CCOc1ccc(C(=O)N2CCN(CCc3ccccc3)CC2)cc1OCC,-77.5%
18,Cc1ccc2nc3c(cc(C(=O)NC4CCCC4)c(=N)n3CCCn3ccnc3)c(=O)n2c1,-2.46%
19,O=C(c1ccco1)N1CCN(c2cccc(Cl)c2)CC1,9.98%
20,COc1ccc2[nH]cc(C(=O)CN(C)C)c2c1,11.4%
21,CCOc1ccccc1N1CC(O)=C(c2nc3ccccc3s2)C1=N,5.48%
22,Cc1ccc(S(=O)(=O)N2CCC(C(=O)OCC(=O)N(CC(C)C)C3CCS(=O)(=O)C3)CC2)cc1C (stereo not shown),10.8%

row,Compound,"hERG current change (%, negative = inhibition) at 1uM"
1,O=C(NC1CC2CCCC(C1)N2Cc1ccccc1)c1cccc(F)c1 (stereo not shown),-29.8%
2,Cc1nn2c(NCCOCCO)c3c(nc2c1-c1ccccc1)CCC3,-9.29%
3,COc1ccc(CCN(C)C2CCCN(S(C)(=O)=O)C2)cc1OC (stereo not shown),6.5%
4,COc1ccc(CN2C3CCCC2CC(NC(=O)/C=C/c2ccccc2)C3)cc1 (stereo not shown),-84.2%
5,COC(=O)c1ccc(CN2CCC(CO)(CCOc3ccccc3)CC2)cc1,-81.7%
6,COc1ccc2c(c1)CCc1c(C(=O)N3CCCCCC3)noc1-2,-1.37%
7,O=C(c1cccc(C(F)(F)F)c1)C1CCCN(Cc2ccccc2O)C1 (stereo not shown),13.2%
8,Cl.O=C(c1ccc(Cl)cc1)N1CCN(CCc2ccccn2)CC1,-53.7%
9,COc1ccc(C(=O)Nc2nc3ccccc3[nH]2)cc1,20.6%
10,CN1CCN(c2nc(-c3ccc(Cl)cc3Cl)nc3ccccc23)CC1,-58.1%
11,COc1ccc(C(=O)N2CCCN(C)CC2)c(OC)c1,11%
12,O=C(Nc1nc(-c2ccccc2)cs1)c1ccc(N2CCOCC2)c([N+](=O)[O-])c1,31.6%
13,Cc1ccc([N+](=O)[O-])c(OCCN2CCC(Cc3ccccc3)CC2)c1.O=C(O)C(=O)O,-25.9%
14,CC(=O)Nc1ccc(CN2CCC(Oc3ccc(C(=O)N4CCCC4)cc3)CC2)cc1,-6.27%
15,FC(F)(F)c1ccc(-c2noc(CN3CCCN(C4CCCCC4)CC3)n2)cc1,-75.3%
16,CCCCn1c(N)c(N(CCC(C)C)C(=O)c2ccc(C)c(S(=O)(=O)N3CCOCC3)c2)c(=O)[nH]c1=O,5.89%
17,Brc1ccccc1OCCCN1CCCC1.O=C(O)C(=O)O,8.64%
18,Cc1[nH]n(-c2ccc([N+](=O)[O-])cc2)c(=O)c1C=NCCN1CCN(C(=O)c2ccccc2F)CC1,-34.2%
19,CCCCCOc1ccc(C(C)(O)C(CN2CCOCC2)c2ccccc2)cc1 (stereo not shown),-3.26%
20,O=C(CCC(=O)N1CCOc2ccc(Cl)cc21)NCCCN1CCOCC1,12.5%
21,Cn1c(=O)[nH]c(=O)c2c1nc(SCCN1CCOCC1)n2Cc1ccccc1,-12%
22,CCC(=O)c1ccc(OCC(O)CN2CCN(c3ccc(F)cc3)CC2)cc1 (stereo not shown),-15.1%

row,Compound,"hERG current change (%, negative = inhibition) at 1uM"
1,CCOC(=O)C1=C(c2ccccc2)Nc2ncnn2C1c1cccc(OC)c1OC (stereo not shown),21.4%
2,O=C(NCc1ccccc1)C1(C(F)(F)F)C/C(=C\CCO)CCCO1 (stereo not shown),14.1%
3,Cc1ccc([C@H]2C(C#N)=C(N)Oc3cc(C)oc(=O)c32)o1,12.8%
4,CCOC(=O)C1(CC2CC2)CCN(Cc2cnc(N(C)C)s2)CC1,3.01%
5,Cl.c1ccc(CN2C3=NCCCN3c3ccccc32)cc1,-29%
6,COc1cccc2cc(C(=O)C3=C(O)C(=O)N(Cc4ccco4)C3c3cccnc3)oc12 (stereo not shown),-5.76%
7,CC1(C)O[C@@H]2C[C@H]3[C@@H]4C[C@H](F)C5=CC(=O)CC[C@]5(C)[C@H]4[C@@H](O)C[C@]3(C)[C@]2(C(=O)CO)O1,18.1%
8,CC(=O)OC1CC[C@]2(C#N)[C@H]3CC[C@]4(C)[C@H](C5C=CC(=O)O5)CCC4(O)C3CCC2(O)C1 (stereo partly shown),12.9%
9,COc1ccc(C(=O)Nc2cccc(-c3ccc4nncn4n3)c2)cc1,7.11%
10,COc1cccc(C(=O)C2CCCN(Cc3cccn3-c3ccccn3)C2)c1 (stereo not shown),-84%
11,O=C(NCCN1CCOCC1)c1cccc(Cl)c1,2.76%
12,O=C(OCCN1C(=O)c2ccccc2C1=O)c1cccs1,11.9%
13,O=C(c1ccco1)N1CCN(c2ccnc3cc(Cl)ccc23)CC1,-63.6%
14,O=c1cc(NCc2ccco2)c2ccccc2o1,11.6%
15,Brc1ccc2c(c1)OCCOCCOc1cc(Br)ccc1OCCOCCOCCO2,-6.77%
16,O=C(Nc1ccccc1N1CCN(C(=O)c2ccc(Cl)cc2)CC1)c1cccc(F)c1,-81.2%
17,COc1ccccc1C(=O)Nc1ccnn1C1CCN(CC2CC=CCC2)CC1 (stereo not shown),-69.1%
18,COC(=O)c1cc2c(ccn2-c2ccc(F)cc2)n1Cc1ccc(OC)cc1,0.901%
19,CC(=O)c1c(C(C)=O)c(C)n(C(c2ccccc2)c2ccccc2)c1C,-4.36%
